Screening results (PubChem)
RECQ1 inh = RECQ1 (human) helicase inhibition | 240,000 compounds, 0.54% hits | RECQ1 DNA unwinding, red fluorescence kinetic read | Potency, µM (titrated, usually from 57.3 µM), for the others: at the top dose activity, negative = inhibition, most hits filed as inhibitors | AID 2549;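 also: plate controls were vehicle for no effect and no enzyme for full effect; nearly all actives have a fitted effect of over 30% in size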
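50 nM RECQ1T1 preincubated 15 min with compound in Tris pH 8.0 buffer with MgCl2, DTT, Tween-20 and 2.5 ug/ml poly(dI-dC); started with 200 nM TAMRA/BHQ-2 forked duplex and 2 mM ATP. Unwinding read as fluorescence (525/598 nm), two reads 2 h apart.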
TDP1 block = inhibitors of human tyrosyl-DNA phosphodiesterase TDP1 | recombinant TDP1, AlphaScreen DNA substrate cleavage | Potency, µM (highest dose often 130 µM), without a hit: top-dose activity change, negative = inhibition, most hits filed as inhibitors | 350,000 compounds, 0.28% hits | AID 485290; also: nearly all actives have a fitted effect of over 40% in size
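Compounds were preincubated with Tdp1 (1 nM final) for 15 min at room temperature before substrate (15 nM final) started a 5 min reaction; beads (10 ug/ml final) were then added for 10 min before AlphaScreen detection.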
FEN1 inhibitor = human FEN1 inhibition. Potency, µM (doses to about 114 µM), without a hit: at the highest dose activity change, negative = inhibition, most hits filed as inhibitors. 390,000 compounds, 0.35% hits. Recombinant FEN1 flap cleavage, fluorescence, 15 min. P39748. AID 588795; also: nearly all actives have a fitted effect of over 65% in size
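FEN1 at 10 nM preincubated with compounds 15 min at room temperature, then flap DNA substrate added at 50 nM final. Signal read at 0 and 15 min; concentration-response fitted with four-parameter Hill equation.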
APEX1 inh = blocks human APE1 abasic DNA cleavage; P27695; recombinant APE1, TAMRA/BHQ-2 abasic DNA cleavage fluorescence; Potency, µM (doses to about 65.8 µM), inactives show top-dose activity change, negative = inhibition, usual class: inhibitors; 350,000 compounds, 0.35% hits;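 also: plate controls were vehicle for no effect and reference inhibitor for full effect; nearly all actives have a fitted effect of over 55% in size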
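Enzyme (0.75 nM final) and test compound are incubated 15 min at room temperature before adding 50 nM quenched THF abasic-site duplex. Cleavage dequenches TAMRA, followed at 525/598 nm over three reads one minute apart.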
BLM inh = Bloom syndrome helicase (human) inhibition; P54132; recombinant BLM DNA unwinding, fluorescence dequenching; Potency, µM (highest dose often 56.1 µM), inactives show at the top dose activity change, negative = inhibition, usual class: inhibitors; 350,000 compounds, 0.2% hits;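 also: plate controls were vehicle for no effect and no enzyme for full effect; nearly all actives have a fitted effect of over 35% in size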
Starred values were filed as active, the others as inactive; i = inactive; ? = inconclusive; / = no result shown; ! = not active in a repeat; [ ] = another dose, or the depositor's remark. An excerpt weighted towards active compounds, which were near 0.92% of everything screened. Calls follow the shape of the dose curve; as a rule, active = well fitted curve in the direction sought with a large enough effect; inconclusive = small, poorly fitted or top-dose-only effect, or another doubt; inactive = no such curve, though single readings can be large; an effect the other way counts as inactive or inconclusive. Unless noted, % is scaled to controls: 0 for no effect and ±100 for the full control effect; potency is read from the fitted curve at half-maximal effect.

SMILES	RECQ1 inh	TDP1 block	FEN1 inhibitor	APEX1 inh	BLM inh
COc1ccc(Cl)c(Cn2cnc3c(cnn3C(C)(C)C)c2=O)c1	/	/	-2%	19%	/
O=C(N/N=C/c1ccc2c(c1)OCO2)c1ccc(COCC(F)(F)C(F)F)cc1	/	56µM*	-8%	-11%	-10%
Cc1ccc(NS(=O)(=O)c2ccc3c(c2)CCN(C(=O)C(F)(F)F)C3)cc1C	/	0%	/	/	/
COc1ccc(-c2cc(C(=O)OCC(=O)N3CCOCC3)c3ccccc3n2)cc1	/	-5%	-29%	-12%	/
O=C(CNC(=O)c1ccccc1Cl)OC(C(=O)Nc1cc(C(F)(F)F)ccc1Cl)c1ccccc1 (configuration not stated)	/	-3%	/	/	/
O=C(O)c1cc(O)c2c(c1)[C@H]([C@H]1c3cc(C(=O)O)cc(O)c3C(=O)c3c(O[C@@H]4O[C@H](CO)[C@@H](O)[C@H](O)[C@H]4O)cccc31)c1cccc(OC3O[C@H](CO)[C@@H](O)[C@H](O)[C@H]3O)c1C2=O (some centres not stated)	/	/	1.3µM*	0.067µM*	/
CCN(CC)S(=O)(=O)c1ccc(N2CCCCC2)c(NC(=O)/C=C/c2ccc(OC)c(OC)c2)c1	0%	0%	0%	-12%	-2%
O=C(COc1ccccc1Cl)Nc1cc(NC(=O)COc2ccccc2Cl)cc(C(=O)O)c1	/	35µM*	4%	-25%	-23%
Cc1cc(C)c2c(c1)NC(C(=O)O)C1CC=CC21 (configuration not stated)	/	-9%	45µM*	-17%	-7%
CN(C)C1CCC(CC2CCc3ccccc32)CC1 (configuration not stated)	/	/	6%	/	/
O=c1oc2cc([N+](=O)[O-])ccc2nc1/C=C(\O)c1cccc(Br)c1	-3%	/	25µM*	-2%	-6%
C[C@H](NC(=O)Cc1cc(F)cc(F)c1)C(=O)N[C@@H](C(=O)OC(C)(C)C)c1ccccc1	-11%	4%	/	-12%	1%
Cc1ccccc1-c1cncnc1N(C)Cc1ccco1	-15%	22µM*	/	-12%	-4%
COc1ccc(-c2nc3ccc(C(=O)NCC(OC)OC)cc3nc2-c2ccc(OC)cc2)cc1	22µM*	-1%	-18%	13%	-12%
CCN1CCN(Cc2ccc(NC(=O)c3ccc(C)c(/C=C/c4cnc(Nc5cc(N6CCNCC6)nc(C)n5)cn4)c3)cc2C(F)(F)F)CC1	/	/	13µM*	?	33%
O=C(COc1ccc2oc(-c3ccccc3)cc(=O)c2c1)NCc1ccco1	-12%	50µM*	-8%	?	-17%
CCc1ccc[n+](-c2[nH]c(=O)sc2/C=N/N=C(\[O-])c2cccnc2)c1	/	-1%	1%	33%	-2%
COc1cc(/C=C/C(=O)Nc2nnc(C(C)(C)C)s2)cc(OC)c1OC	-14%	3%	0%	24%	-5%
Nc1c2c(=O)oc(-c3ccccc3)cc2nn1-c1ccccc1	-8%	1%	-23%	-7%	-7%
Cc1ccc(CNC(=O)c2ccc(CN3CC(=O)N4CCCCC4C3=O)cc2)cc1 (configuration not stated)	/	1%	4%	/	2%
CCCCN(C(=O)c1cccc(S(=O)(=O)N2CCCC2)c1)c1c(N)n(CCC)c(=O)[nH]c1=O	/	-4%[56.1 µM]	-16%	28%	/
O=C(O)COn1c(-c2ccccc2)nc2ccc([N+](=O)[O-])cc21	i	25µM*	-5%	?	-21%
Cc1cc(NC(=O)CS(=O)CC(=O)Nc2c(C)cccc2C)ccc1-n1cnnn1 (configuration not stated)	/	8%	0%	1%	-5%
Cc1ccc(NC(=O)CN(C)C(=O)c2cccc(-n3cccc3)c2)cc1	/	/	?	0.95µM*	/
CN(C)c1cccc(C(=O)Nc2nc3ccc(S(=O)(=O)N4CCCC4)cc3s2)c1	/	11%	3%	/	-2%
SMILES	RECQ1 inh	TDP1 block	FEN1 inhibitor	APEX1 inh	BLM inh
C#CCOCCOCCOCCNc1nc(N2CCN(C(=O)[C@H](Cc3ccc(O)cc3)n3cc(CCO)nn3)CC2)nc(N2CCN(C(=O)[C@H](Cc3ccc(O)cc3)n3cc(CCO)nn3)CC2)n1	32µM*	-11%	/	-9%	-16%
O=C(COC(=O)c1ccc(Br)o1)Nc1cccc(S(=O)(=O)N2CCOCC2)c1	/	1%	-21%	-10%	/
C[c-]1[c-](C)[c-](C)[c-](C)[c-]1C.[Fe].c1cc2nccc(N3CCCC3)[c-]2c1 (configuration not stated)	6.3µM*!	7.9µM*!	?	2.8µM*!	?
O=C(Nc1cccc(Cl)c1)c1cccc(N2C(=O)C3CC=CCC3C2=O)c1 (configuration not stated)	/	25µM*	2%	?	-9%
CCCN1C(=O)c2[nH]nc(-c3ccccc3O)c2C1c1ccc(OCc2ccccc2)c(OCC)c1 (configuration not stated)	/	12%	-8%	/	-5%
COc1ccc(/C=C2/SC(=S)N(Cc3ccccc3)C2=O)cc1O	/	/	-17%	-2%	-12%
OCCCNC(=S)Nc1ccc2nccnc2c1	-6%	4%	40µM*	1%	1%
CCCCn1c(O)c(/C=C/C=C/C=Nc2ccccc2)sc1=S	32µM*	8%	-19%	-5%	-25%
COC(=O)C1CCN(C(=O)COC(=O)CNS(=O)(=O)c2ccc(SC)c([N+](=O)[O-])c2)CC1	/	35µM*	-10%	12µM*	/
CCOC(=O)c1ccc(N2C(=O)c3n[nH]c(-c4ccco4)c3C2c2ccc(C)cc2)cc1 (configuration not stated)	/	7%	-26%	/	-17%
Cc1cc(C)n(CCc2nc(-c3cccs3)cs2)n1	-2%	1%[56.1 µM]	-2%	2%	3%
O=C(Nc1nc2c(F)cc(F)cc2s1)c1ccc2c(c1)OCCO2	/	45µM*	-4%	4%	-3%
COCCCNC(=O)C(=O)NCC(c1ccc2c(c1)OCO2)N1CCOCC1 (configuration not stated)	/	2%	-6%	/	0%
O=C1/C(=C\c2ccco2)SC(=S)N1c1ccccc1	8%	0%	-4%	22µM*	-1%
O=C(C[C@@H]1C/C=C\C[C@H](NC(=O)OCC2c3ccccc3-c3ccccc32)C(=O)OC[C@@H]2CCCN2C1=O)NCCO	/	?	4%	9.5µM*	/
Cc1ccc(CN2C(=O)N/C(=C\c3cccn3-c3cccc(C(=O)O)c3)C2=O)cc1	-3%	0%	?	16%	-6%
C/C(=N\Nc1nc2ccccc2[nH]1)c1ccc(Cl)s1	32µM*	11%	-5%	-6%	-12%
CC(=O)NC(Cc1ccc(Cl)cc1)C(=O)NCC(N)C(=O)c1ccccc1 (configuration not stated)	/	/	12%	/	/
CS[C@@H]1SC[C@H]2C(=O)N(C)C(C(C)C)C(=O)OC[C@@H](NC(=O)c3cnc4ccccc4n3)C(=O)N[C@@H](C)C(=O)N(C)[C@H]1C(=O)N(C)C(C(C)C)C(=O)OC[C@@H](NC(=O)c1cnc3ccccc3n1)C(=O)N[C@@H](C)C(=O)N2C (some centres not stated)	10µM*	9%	/	?	26%
O=C(Nc1ccc2nc(-c3cccs3)[nH]c2c1)c1cccs1	i	0%	-10%	18%	5%
O=C(NNC(=O)c1cc2cc(Br)ccc2oc1=O)c1ccc(O)cc1O	-8%	25µM*	-13%	?	?
O=C(c1ccc(=O)oc1)N1CCOCC1	-10%	/	32µM*	14µM*	49%
O=C(O)C1Nc2c(C(=O)N3CCOCC3)cccc2C2C=CCC12 (configuration not stated)	-17%	/	?	?	-2%
